# Laboratory results published in PubChem BioAssay AID2546 (National Center for Advancing Translational Sciences (NCATS), 2010).
# The campaign covered roughly 310,000 compounds. About 11,000 (3.5%) were called active. Where a call stands in place of a potency, no number is given. About 8% were inconclusive and are not listed. The call rests on the fitted dose curve; in most records, active means well fitted inhibition curve with a large enough effect; inconclusive means small, poorly fitted or top-dose-only effect, or effect the other way; inactive means flat fitted curve, though single readings scatter. For the sample, actives were picked, then their nearest neighbours and some compounds at random.
# Assay: VP16 counterscreen qHTS for inhibitors of ROR gamma transcriptional activity;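 further: Gal4-VP16 expression switched on by copper sulfate through the metallothionein promoter; nearly all actives have a fitted effect of over 50% in size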
# Details: Drosophila S2 Gal4-VP16 UAS-luciferase, luminescence, 20 h; series mostly up to 53.6 µM
# Potency means the concentration at half of the fitted maximal effect.
row,Structure (SMILES),Potency
1,CCOc1cccc(/C=N/N2C(=O)CSC2=S)c1O,12.6 µM (active)
2,Cc1ccc(OCCOc2cccc(/C=N/NC(N)=O)c2)cc1,inactive
3,Cc1occc(=O)c1OCc1ccc(F)cc1,inactive
4,CC(C)CNS(=O)(=O)c1ccc(CCC(=O)NCc2ccc(Cl)cc2)cc1,inactive
5,CC(C)(C)c1ccc(Oc2ccc(N)cc2)cc1,7.08 µM (active)
6,C/C(=N\N(C)C)c1ccc(OCCOc2ccc([N+](=O)[O-])cc2)cc1,inactive
7,CCCc1nnc(NC(=O)CCC(=O)N2CCN(S(=O)(=O)c3ccc(OC)cc3)CC2)s1,inactive
8,CCOc1ccc(CN2CCN(CCCc3ccccc3)C(CCO)C2)cc1 (stereo unspecified),inactive
9,O=C(/C=C/c1ccc(Cl)cc1Cl)c1cccnc1,6.31 µM (active)
10,O=C(O)c1ccc(NC(=O)c2cn(-c3ccccc3)nc2-c2ccc(Cl)cc2)cc1,inactive
11,COc1ccc(NC(=O)CCS(=O)(=O)c2cc3c(cc2Cl)NC(=O)CO3)cc1OC,inactive
12,CC(=O)c1ccc(N2Cc3ccccc3C2)cc1,inactive
13,Cc1cc(C)nc(-n2nc(C)cc2NC(=O)c2ccc(F)cc2F)n1,3.16 µM (active)
14,Cc1cccc(OCc2ccc(C(=O)Nc3ccc(F)cc3)cc2)c1,inactive
15,O=C(CSc1cccc2cccnc12)N/N=C/c1cccnc1,20 µM (active)
16,COCc1ccc(C(=O)NC2CC(C)(C)Cc3c2cnn3-c2ccc(C)cc2)o1 (stereo unspecified),inactive
17,Cc1noc(C)c1C(=O)OCC(=O)/C=C1\N(C)c2ccccc2C1(C)C,inactive
18,N#Cc1ccccc1NC(=O)c1ccc2c(c1)OCO2,inactive
19,Cc1ccc(CC2S/C(=C(/C#N)C(=O)N3CCOCC3)N(c3ccccc3)C2=O)cc1 (stereo unspecified),inactive
20,CCC1C/C(=C/c2cccs2)C(=O)/C(=C/c2cccs2)C1 (stereo unspecified),inactive
21,Cc1ccn(CCC(=O)N2c3ccccc3CC2C)n1 (stereo unspecified),inactive
22,O=C(NNC(=O)C(O)c1ccccc1)NC1CCCCC1 (stereo unspecified),inactive
23,CCCOc1ccc(C(=O)NCCc2ccccc2)cc1,14.1 µM (active)

row,Structure (SMILES),Potency
1,N#CNC1=NCN(CCc2ccccc2)CN1,inactive
2,Cc1nnc(N/N=C/c2cccs2)[nH]c1=O,inactive
3,COC(=O)C1=CN(c2ccc(F)c(F)c2)C=C(C(=O)OC)C1c1ccc([N+](=O)[O-])cc1,inactive
4,Cc1ccc(S(=O)(=O)N2CCOCC2)cc1C(=O)NC(=S)N(Cc1ccccc1)C(C)C,3.98 µM (active)
5,O=S(=O)(c1cccc(-c2nnc3n2CCCCC3)c1)N1CCOCC1,inactive
6,CCOC(=O)C1=C(O)CSC1=Nc1cccc(Cl)c1,inactive
7,CC(C)c1ccc(NC(=O)NC2CCCCC2)cc1,inactive
8,CCOC(=O)c1ccc(NC(=O)c2cc(=O)[nH]c3ccccc23)cc1,inactive
9,COc1ccc(CNC(=O)c2c[nH]c3c(OC)cc(OC)cc3c2=O)cc1,inactive
10,O=C(Nc1cccc(-c2nc3ccccc3[nH]2)c1)c1ccc(C(=O)Nc2cccc(-c3nc4ccccc4[nH]3)c2)cc1,2.82 µM (active)
11,CC(C)NC(=S)NN=C1CCCCCCCCCCC1,5.01 µM (active)
12,CC(C)c1ccc(/C=C/C(=O)NNC(=O)c2cccnc2)cc1,inactive
13,CCCc1ccc(OCC(O)CN2CCN(C(=O)OCC)CC2)cc1 (stereo unspecified),inactive
14,O=C(Oc1ccc(Br)cc1)c1cccnc1,inactive
15,N#Cc1ccc(C(=O)Nc2cccc3cccnc23)c(F)c1,inactive
16,CC(Oc1ccc(Br)cc1Br)C(=O)NC1CCCC1 (stereo unspecified),inactive
17,Cc1ccc(NC(=O)CSCC(=O)NC2CCCCC2)cc1,inactive
18,CCc1ccc(OCC(=O)N(Cc2ccccc2)C2CCS(=O)(=O)C2)cc1 (stereo unspecified),inactive
19,COc1ccc(N2CCC(N3CCN(C)C(CCO)C3)CC2)cc1 (stereo unspecified),inactive
20,O=C(Nc1ccncc1)c1ccc(Cl)c([N+](=O)[O-])c1,inactive
21,O=C(c1cc2ccccc2o1)N1CCN(c2cccc(C(F)(F)F)c2)CC1,inactive
22,O=c1c([N+](=O)[O-])cc(C(F)(F)F)cn1Cc1cccc(Cl)c1,inactive
23,CN1CN(C)c2ccc([N+](=O)[O-])c3cccc1c23,inactive

row,Structure (SMILES),Potency
1,Cc1nc2cc(C(F)(F)F)ccc2n1CCNc1nc(-c2cc(Cl)c(N)c(Cl)c2)cs1,inactive
2,COc1ccc(Cl)cc1C(=O)NNC(=S)NC1CCCC1,inactive
3,COc1ccc(-c2csc(Nc3ccc(O)cc3)n2)cc1,12.6 µM (active)
4,O=C(O)c1ccc(/C=N/NC(=O)c2ccc(Br)cc2)cc1,inactive
5,Cn1cccc1/C=N/NC(=O)c1ccc(OC(F)(F)C(F)F)cc1,5.62 µM (active)
6,COc1cccc(/C=C/c2ccc3ccccc3n2)c1OC(C)=O,5.01 µM (active)
7,Cc1ccc(OCC(=O)Nc2ccc(N3CCN(C(=O)c4ccco4)CC3)cc2)c(C)c1,inactive
8,Fc1cc(F)c2nc(N3CCOCC3)sc2c1,inactive
9,COCCc1nn2c(=O)cc(COC(=O)c3cc(OC)c(OC)c(OC)c3)nc2s1,inactive
10,CC(NC(=S)Nc1ccc(S(N)(=O)=O)cc1)c1ccc2c(c1)OCO2 (stereo unspecified),inactive
11,COc1ccc(Nc2cc(C)nc(-n3nc(C)cc3C)n2)cc1,1.12 µM (active)
12,Cc1ccc(/C=N/NC(=S)Nc2cccc(S(=O)(=O)N(C)C)c2)o1,15.8 µM (active)
13,Cc1ccc(-n2[nH]c(C)c(/C=N/NC(=O)c3cccc([N+](=O)[O-])c3)c2=O)cc1C,0.891 µM (active)
14,Cc1ccc(S(=O)(=O)N2CCN=C2SCc2c(F)cccc2Cl)cc1,inactive
15,COc1ccc(C(=O)Nc2ccccc2C(=O)N/N=C/c2ccc(O)c(OC)c2)cc1,0.316 µM (active)
16,Nc1c(C(=O)NCc2ccccc2)nnn1Cc1cccc(Cl)c1,inactive
17,COc1cc(SC)ccc1C(=O)Nc1nc(C)cs1,3.98 µM (active)
18,O=C(CN1CCN(Cc2ccccc2)CC1)Nc1ccc(F)c(F)c1,inactive
19,CCC(C(=O)NCCC(C)C)N(Cc1ccccc1Cl)C(=O)c1snc(C(N)=O)c1N (stereo unspecified),inactive
20,Cc1ccc(NC(=O)C2CCN(S(=O)(=O)c3ccc4c(c3)NC(=O)CO4)CC2)cc1C,inactive
21,CCc1nccn1CCC(=O)N1CCCC(N2CCN(c3ccccc3F)CC2)C1 (stereo unspecified),inactive
22,Cc1ccc(NC(=O)C/C(N)=N/O)cc1Cl,inactive
23,CCC1(C)Cc2c(sc3[nH]c(=S)n(Cc4ccccc4)c(=O)c23)CO1 (stereo unspecified),1.26 µM (active)

row,Structure (SMILES),Potency
1,O=C(c1ccco1)N1CCN(C(=O)c2cc(-c3ccccc3F)no2)CC1,inactive
2,CC1(C)NC(=O)N(CC(=O)Nc2cc(C(F)(F)F)cc(C(F)(F)F)c2)C1=O,inactive
3,CCOCCCN1C(=O)C2C(C(=O)Nc3ccc(OCC)cc3)C3C=CC2(O3)C1C(=O)NC1CCCCC1 (stereo unspecified),inactive
4,Cc1cccc(OC(C)C(=O)N2CCc3ccccc3C2)c1 (stereo unspecified),inactive
5,CCNc1ncc2ncc(=O)n(Cc3cccc(OC)c3)c2n1,11.2 µM (active)
6,O=C(CCc1nnc2ccc(NCc3ccccc3Cl)nn12)NCC1CCN(C2CCCC2)C1 (stereo unspecified),inactive
7,COc1ccc(CCn2c(-c3ccco3)nc3nc4ccccc4nc32)cc1OC,inactive
8,COc1ccc(Oc2c(Cl)cnn(-c3ccccc3)c2=O)cc1,inactive
9,COc1ccc(-c2nnc3ccc(SCc4ccccc4)nn23)cc1,inactive
10,CC1CC(C)CN(c2ccc(S(=O)(=O)N3CCOCC3)cc2)C1 (stereo unspecified),inactive
11,Fc1ccc(-c2ccc(NCCN3CCOCC3)nn2)cc1,inactive
12,COc1cc(/C=C(\C#N)c2nc3ccccc3[nH]2)ccc1O,inactive
13,CCC(=O)c1ccc(OC(=O)/C=C/c2cc(OC)c(OC)c(OC)c2)cc1,inactive
14,Clc1cccc(Cl)c1OCCOCCNCc1ccccc1,inactive
15,CC(C)(C)C(=O)NC1CC2CCCC(C1)N2C(=O)Nc1ccccc1F (stereo unspecified),inactive
16,COc1ccc(C(=O)Cc2cnn(-c3ccccc3)c2)c(O)c1,inactive
17,COC(=O)c1c(NC(=O)c2ccccc2F)sc2c1C(C(=O)OC)CC2 (stereo unspecified),inactive
18,O=c1onc(-c2c(F)cccc2F)n1-c1ccccc1Cl,inactive
19,Cc1nnc(SCC(N)=O)n1CC1CCCO1 (stereo unspecified),inactive
20,CCOc1cc2[nH]c(=S)n(Cc3ccc(C(=O)N4CCN(C)CC4)cc3)c(=O)c2cc1OCC,inactive
21,COc1ccc(NS(=O)(=O)c2cc(C(=O)Nc3ccccc3C(=O)O)ccc2C)cc1,inactive
22,CCNC(=O)N1CCCC(C(=O)c2ccc(-c3ccccc3)cc2)C1 (stereo unspecified),inactive
23,COCCCNC(=S)NNC(=O)C(O)(c1ccccc1)c1ccccc1,inactive

row,Structure (SMILES),Potency
1,COc1cccc(NC(=S)NCc2ccccn2)c1,inactive
2,O=C(O)c1ccccc1-c1ccccc1C(=O)Nc1nccs1,inactive
3,CC(CC(=O)N1CCN(c2ccccc2)CC1)S(=O)(=O)c1ccc2c(c1)NC(=O)CS2 (stereo unspecified),inactive
4,CCOCCCNc1c(CC)c(C)c(C#N)c2nc3ccccc3n12,inactive
5,COc1ccccc1NC(=O)N1CCCC1C(=O)NCc1cccs1 (stereo unspecified),inactive
6,COc1cc2[nH]c(=S)n(Cc3ccc(C)o3)c(=O)c2cc1OC,10 µM (active)
7,COCc1ccc(CN2CCC(Oc3ccc(C(=O)NCc4ccccn4)cc3)CC2)o1,inactive
8,COCCNC(=O)COc1ccc(N(C)S(=O)(=O)c2ccc3ccccc3c2)cc1,inactive
9,CC(C)(C)c1nnc(N/N=C/c2ccc(O)cc2)n(N)c1=O,2.24 µM (active)
10,O=C(N/N=C/c1cccc2cccnc12)[C@H]1C[C@@H]1c1ccccc1,8.91 µM (active)
11,O=C(c1cnn(-c2ccc(Cl)cc2)c1)c1ccccc1O,inactive
12,Cc1c(C)c2ccc(OCC(=O)N3CCN(c4cccc(Cl)c4)CC3)cc2oc1=O,inactive
13,COC(=O)c1cc(NS(=O)(=O)c2ccc3c(c2)c(=O)n(C)c(=O)n3C)cc(C(=O)OC)c1,inactive
14,O=C1C2CCCN2C(=O)N1CCCCN1CCN(c2cccc(C(F)(F)F)c2)CC1 (stereo unspecified),inactive
15,Cc1ccnc(-n2sc3ccccc3c2=O)n1,11.2 µM (active)
16,COc1ccc(C2NC(=O)c3ccccc3N2)cc1 (stereo unspecified),inactive
17,CSc1nc2ccc(S(=O)(=O)N3CCc4ccccc43)cc2s1,inactive
18,c1cnc(N2CCN(c3ccc4ccccc4n3)CC2)nc1,inactive
19,Cn1c(-c2ccc(F)cc2)cnc1SCC(=O)NNC(=O)Cc1ccccc1,inactive
